Screening results from PubChem BioAssay.
SARS PLpro yeast: blocks SARS-CoV papain-like protease in a yeast assay; S. cerevisiae expressing SARS-CoV PLpro, growth rescue; Potency, µM (highest dose often 32.9 µM), inactives show at the highest dose activity, positive = growth rescue, hits mostly activators; 0.19% of 330,000 active; AID 485353; calls by dose curve; note: 0% is about no effect; nearly all actives have a fitted effect of over 55% in size
Pf growth 48h: inhibits P. falciparum growth in the first generation, 48 h; P. falciparum luciferase growth in erythrocytes, 48 h; Potency, µM (series often up to 28.7 µM), for inactives: at the top dose activity change, negative = inhibition, hits mostly inhibitors; 5.9% of 310,000 active; note: % is set by controls: 0 for no effect and ±100 for the full control effect
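Cell-based growth assay: transgenic P. falciparum expressing firefly luciferase, cultured in red cells within RPMI 1640 containing 0.5% w/v Albumax, 24 mM bicarbonate and gentamycin. A drop in luciferase activity indicates inhibition.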
AmpC inh detg: AmpC beta-lactamase inhibition with detergent present. P00811. 0.041% of 370,000 active. Potency, µM (series often up to 114 µM), for the others: at the highest dose activity change, negative = inhibition, usual class: inhibitors. AmpC hydrolysis of nitrocefin, absorbance 480 nm, 0.01% Triton;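 note: 0% = no-compound wells and -100% = no-enzyme wells; nearly all actives have a fitted effect of over 25% in size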
Target sequence (P00811 whole entry, looked up): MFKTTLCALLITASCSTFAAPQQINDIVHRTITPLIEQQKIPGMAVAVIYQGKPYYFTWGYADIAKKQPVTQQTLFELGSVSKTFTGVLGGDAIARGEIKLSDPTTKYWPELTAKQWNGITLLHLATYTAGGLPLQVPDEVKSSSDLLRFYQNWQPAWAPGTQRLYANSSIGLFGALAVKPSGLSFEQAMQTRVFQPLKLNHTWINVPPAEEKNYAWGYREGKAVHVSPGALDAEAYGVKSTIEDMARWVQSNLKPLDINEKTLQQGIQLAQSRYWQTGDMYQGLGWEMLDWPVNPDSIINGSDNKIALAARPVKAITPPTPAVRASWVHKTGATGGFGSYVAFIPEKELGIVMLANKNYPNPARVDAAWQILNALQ
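20 mM phosphate pH 7.0 + 0.01% (detergent screen) or 0.0001% Triton X-100; 5.3 nM AmpC reagent; cpd preinc 15 min RT; nitrocefin (800 uM stock) to start; A480 q20 s × 4 min; Activity was normalised to no-enzyme and no-compound control wells.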
Pf growth 96h: P. falciparum growth inhibition at 96 hours; P. falciparum luciferase reporter growth, 96 h; Potency, µM (highest dose often 28.7 µM), inactives show at the highest dose activity change, negative = inhibition, hits mostly inhibitors; 6.9% of 320,000 active; AID 504834; note: % is set by controls: 0 for no effect and ±100 for the full control effect
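Delayed-death screen, second-generation endpoint: infected erythrocytes, 2% hematocrit, 0.05% parasitemia final; 96 hours at 37 C, 5% CO2; luciferase detection reagent; luminescence decrease equals reduced growth.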
AmpC inh no detg: AmpC beta-lactamase inhibition without detergent; AmpC nitrocefin hydrolysis, absorbance 480 nm, 0.0001% Triton; P00811; Potency, µM (series often up to 57.1 µM), inactives show at the highest dose activity change, negative = inhibition, actives largely listed as inhibitors; 0.52% of 330,000 active;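 note: plate controls were no compound for no effect and no enzyme for full effect; nearly all actives have a fitted effect of over 20% in size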
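20 mM phosphate pH 7.0 + 0.01% (detergent screen) or 0.0001% Triton X-100; 5.3 nM AmpC reagent; cpd preinc 15 min RT; nitrocefin (800 uM stock) to start; A480 q20 s × 4 min; Activity was normalised to no-enzyme and no-compound control wells.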
Sm TGR block: S. mansoni TGR enzyme inhibition | 3% of 360,000 active | purified TGR, DTNB reduction, TNB absorbance 405 nm | Potency, µM (series often up to 114 µM), for inactives: at the top dose activity change, negative = inhibition, usual class: inhibitors | AID 485364; note: % is set by controls: 0 for no effect and ±100 for the full control effect; nearly all actives have a fitted effect of over 60% in size
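Kinetic colorimetric format: TGR-catalysed, NADPH-driven DTNB reduction monitored via TNB absorbance. Enzyme dispensed at 20 nM; compound exposure 15 min at room temperature before reaction start.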
* = called active by the depositor; ? = inconclusive; / = not tested or not shown; [ ] = another dose, or the depositor's remark. Rows were chosen to be rich in hits. Some 12% of all compounds tested hit in one or more screens of this group. Unless noted, calls come from the whole dose curve; as a rule, active = well fitted curve in the direction sought with a large enough effect; inconclusive = small, poorly fitted or top-dose-only effect, or another doubt; inactive = no such curve, though single readings can be large; an effect the other way counts as inactive or inconclusive. Potency is the fitted concentration of half-maximal effect.

SMILES	SARS PLpro yeast	Pf growth 48h	AmpC inh detg	Pf growth 96h	AmpC inh no detg	Sm TGR block
CCOc1ccc(S(=O)(=O)N2CCCCC2)cc1NC(=O)CCNC(=O)c1ccco1	0%	3.3µM*	-20%	?	-19%	-3%
CCCCN(c1ccccc1)S(=O)(=O)c1cccc(C(=O)O)c1	1%	?	4%	-2%	-38%	6%
Cc1c(Br)c([N+](=O)[O-])nn1CC(=O)NC1CCCCCC1	1%	-12%	1%	1.5µM*	-19%	-3%
CNC(=O)c1[nH]cnc1C(=O)N[C@@H](C)C(=O)OC(C)(C)C	-2%	14%	5%	15%	-4%	-2%
CCCn1c(SCC#N)nc2c(c1=O)C1(CCCC1)Cc1ccccc1-2	-6%	-21%	-3%	4.7µM*	-10%	12%
COc1ccc(CN2C=C3C(=O)C(C)(OC(=O)C4CCCC4)C(=O)C=C3C=C2c2ccsc2)cc1 (centres undefined)	-5%	?	4%	?	30%	-6%
Cc1ccnc(NC(=O)c2ccc(S(=O)(=O)c3ccccc3)cc2)c1	0%	?	5%	29%[5.75 µM]	-2%[2.29 µM]	1%
CCOc1ccc(CN(CCc2ccc3c(c2)OCO3)Cc2cc(OC)cc(OC)c2)cc1	/	/	8%	/	/	11%
CC(C)c1ccc(C2NC(=O)NC3=C2CCc2ccccc23)cc1 (centres undefined)	5%	/	-2%	?	-8%	?
Cc1cccc(CC(=O)Nc2cc(C)c3c(=O)oc4ccccc4c3n2)c1	2%	-9%	?	20%	-14%	1%
CCOC(=O)N1CCN(C(=O)CSc2nc3c([nH]c4ccccc43)c(=O)n2CCOC)CC1	0%	?	-15%	12µM*	137%	-10%
CCN1CCCC1CNC(=O)CS(=O)(=O)Cc1nc(-c2ccccc2C)oc1C (centres undefined)	1%	12µM*	?	-16%	159%	-31%
CC1(C)CC(=O)C(C(c2ccc(Br)cc2)C2C(=O)CC(C)(C)CC2=O)C(=O)C1	-2%	111%	-10%	?	-2%	18µM*
Cc1ccc(C)c(S(=O)(=O)N2CCN(C(=O)c3ccc(-n4cncn4)c([N+](=O)[O-])c3)CC2)c1	9%	?	-1%	12µM*	125%	-2%
C/C(=N\NC(=O)CNc1cccc(Cl)c1C)C1CC1	0%	3%	-1%	-3%	-27%	/
COc1ccc(Nc2ncc3c(n2)CC(c2ccc(C)cc2)CC3=O)cc1 (centres undefined)	2%	?	-13%	?	-13%	11%
CN(C)S(=O)(=O)c1cccc(COC(=O)c2cc([N+](=O)[O-])ccc2N2CCOCC2)c1	0%	13µM*	-20%	10µM*	53%	1%
OCCNc1nc(Nc2ccccc2)nc(Nc2ccccc2)n1	2%	-4%	-2%	26%	-26%	1%
Oc1c(I)cc(Cl)c2cccnc12	-71%	?	-3%	?	-28%	?
O=C(CC(=O)NC1CCCCC1)N/N=C/c1cccc2ccccc12	1%	?	3%	?	?	-3%
O=C(O)C1C2C=CC3(CN(Cc4ccco4)C(=O)C13)O2 (centres undefined)	-9%	/	-10%	5%	-16%	?
COc1cc(C(C)=O)ccc1OCC(=O)Nc1cc(Cl)ccc1-n1cncn1	7%	-1%	0%	-24%	-9%	-4%
CCC(COC(=O)c1cc(OC)c(OC)c(OC)c1)(c1ccccc1)N(C)C (centres undefined)	-10%	15µM*	-13%	?	94%	-1%
N#Cc1cc([N+](=O)[O-])ccc1NC(=O)COC(=O)CC1CCCC1	0%	1%	-7%	178%	-14%	11%
COc1ccccc1NC(=O)CCS(=O)(=O)c1cc2c3c(c1)CCN3C(=O)CC2	/	/	1%	/	/	2%
SMILES	SARS PLpro yeast	Pf growth 48h	AmpC inh detg	Pf growth 96h	AmpC inh no detg	Sm TGR block
CCn1c(C)c(P(c2ccccc2)c2ccccc2)[n+]2ccccc12	1%	1.5µM*	-4%	8.3µM*	-11%[11.4 µM]	17%
CCC1(C)N([O-])C(C)=C(c2ccccc2)[N+]1=O (centres undefined)	-6%	/	3%	0.093µM*	-13%	0%
COc1ccccc1C(=O)/C=C/c1ccc(N2CCCCC2)c([N+](=O)[O-])c1	20%	?	-14%	7.4µM*	-33%	-11%
CCOC(=O)C1=C(CN2CCN(C(=O)c3ccco3)CC2)NC(=O)NC1c1ccc(Cl)cc1 (centres undefined)	11%	3.7µM*	?	?	121%	-5%
Cc1ccc(NC(=O)Cn2cccc2)c(C)c1	17%	/	-3%	13µM*	-6%	-6%
CCOCCCNC(=O)NC12CC3CC(CC(C3)C1)C2	-1%	-19%	-21%	-2%	-16%	-9%
Clc1cccc(C2CCN(Cc3nc(COc4ccccc4)no3)C2)c1 (centres undefined)	0%	-2%	-3%	?	18%	35µM*
C=CCOc1c(/C=N\NC(N)=O)cccc1OC	-1%	?	-5%	30%	-3%	-10%
NC(=O)C1CCN(c2nc(-c3cccc(Br)c3)cs2)CC1	/	?	/	-27%	/	/
Cc1ccc(N(C(=O)CCl)C(C(=O)NC2CCCCC2)c2cccnc2)cc1C (centres undefined)	-6%	?	-6%	?	175%	14µM*
O=C(Nc1ccc(Nc2ccncc2)cc1)c1ccc(Nc2ccnc3ccc([N+](=O)[O-])cc23)cc1[N+](=O)[O-]	1%	1.5µM*	-10%	0.52µM*	-19%	?
COc1cccc(C(=O)NCCS(=O)(=O)NCc2ccc3c(c2)OCO3)c1	-3%	8%	?	23%	35µM*	1%
CCOC(=O)C(=Cc1ccc(F)cc1)C(=O)OCC	-7%	-1%	-7%	-18%	-10%	16µM*
CCCCC(=O)NC(=S)Nc1ccccc1N1CCCCC1	-12%	?	-3%	?	-17%	0%
COc1ccc(OC)c2sc(N3CCN(C(=O)c4ccc5c(c4)CCCC5)CC3)nc12	/	/	2%	/	/	0%
c1ccc(Cn2c(-c3ccccc3)c[n+]3c2SCCC3)cc1	0%	1µM*	-4%	?	-4%	7%
CCCc1cc(C(=O)Nc2c(C)nn(Cc3c(Cl)cccc3Cl)c2C)no1	/	/	23%	/	/	9%
O=C(N/N=C/C(Br)=C/c1ccccc1)c1ccncc1	-6%	10µM*	-8%	15µM*	42%	-24%
